Source: PubChem BioAssay
Only some compounds are listed: those with a hit (about 9.2% of all), similar ones and a draw of the others.
NPC1 prom act: NPC1 promoter activation; 320,000 compounds, 2.4% hits; Huh7 NPC1 promoter luciferase reporter, 24 h; Potency, µM (series often up to 9.22 µM), inactives show top-dose activation, most hits filed as activators; AID 485313; also: % of control where 0% means no effect; nearly all actives have a fitted effect of over 60% in size
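Luminescence from an NPC1 promoter-driven luciferase reporter in stably transfected Huh7 cells was measured after 24 h compound treatment at 37 °C, followed by 10 min ambient incubation with luciferase detection reagent.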
ELG1 repair inh: ELG1-dependent DNA repair inhibition; HEK293T ELG1-luciferase reporter, luminescence, 16 h; DNA damage induced by 5-fluorouridine; Potency, µM (series often up to 46.1 µM), for inactives: top-dose activity change, negative = inhibition, actives largely listed as inhibitors; 330,000 compounds, 2.3% hits; also: % is scaled to controls: 0 for no effect and ±100 for the full control effect; nearly all actives have a fitted effect of over 55% in size
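5-Fluorouridine DNA damage + compound/DMSO, 2,000 cells/well, 16 h, 37 °C/5% CO2. ONE-Glo, 30 min RT, luminescence. Readout = decrease in reporter signal.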
SMN2 splice up: SMN2 splice variant enhancement. HEK293 SMN2-luciferase splicing reporter, luminescence, 30-36 h. Potency, µM (highest dose often 46.1 µM), for the others: top-dose activity change, positive = activation, hits mostly activators. 210,000 compounds, 2.8% hits; also: % of control where 0% means no effect; nearly all actives have a fitted effect of over 55% in size
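HEK293 cells carry an SMN2 […]–luciferase reporter in which exon 7 inclusion puts luciferase in frame. Cells were plated 10-12 h before compound addition, then incubated 30-36 h at 37C. ONE-Glo luminescence was read; sodium butyrate at 4.5 mM final served as control.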
Rab9 prom act: activates the Rab9 promoter. Huh7 Rab9 promoter-luciferase reporter, luminescence, 24 h. 320,000 compounds, 2.8% hits. AID 485297. Potency, µM (series often up to 9.22 µM), without a hit: at the highest dose activation, negative = inhibition, most hits filed as activators; also: % of control where 0% means no effect; nearly all actives have a fitted effect of over 60% in size
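Huh7 cells stably carrying a Rab9 promoter-luciferase reporter, 1500 cells per well in OP-MEM I with 10% FBS, treated with compound 24 hours at 37C. Luciferase activity read by luminescence after 10 minutes with Amplite reagent.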
ELG1 genotoxic: inducers of genotoxicity in HEK293T ELG1-luciferase cells. HEK293T ELG1-luciferase reporter, luminescence, 16 h. Potency, µM (highest dose often 46 µM), without a hit: at the highest dose activity change, positive = activation, most hits filed as activators. 330,000 compounds, 1.3% hits; also: % of control where 0% means no effect; nearly all actives have a fitted effect of over 60% in size
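Screening used a luciferase reporter fused to human ELG1 in HEK293T cells. Luminescence was read on a CCD plate imager after 16 hr exposure and 30 min ONE-Glo incubation.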
FLuc modulator: inhibits or activates purified firefly luciferase, miR-21 counter-screen; P08659; purified FLuc, Km substrates, luminescence inhibition; Potency, µM (titrated, usually from 57.5 µM), inactives show top-dose activity change, negative = inhibition, actives largely listed as inhibitors; 360,000 compounds, 6.9% hits;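 also: plate controls were vehicle for no effect and reference inhibitor for full effect; nearly all actives have a fitted effect of over 55% in size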
Target sequence (P08659 whole entry, looked up): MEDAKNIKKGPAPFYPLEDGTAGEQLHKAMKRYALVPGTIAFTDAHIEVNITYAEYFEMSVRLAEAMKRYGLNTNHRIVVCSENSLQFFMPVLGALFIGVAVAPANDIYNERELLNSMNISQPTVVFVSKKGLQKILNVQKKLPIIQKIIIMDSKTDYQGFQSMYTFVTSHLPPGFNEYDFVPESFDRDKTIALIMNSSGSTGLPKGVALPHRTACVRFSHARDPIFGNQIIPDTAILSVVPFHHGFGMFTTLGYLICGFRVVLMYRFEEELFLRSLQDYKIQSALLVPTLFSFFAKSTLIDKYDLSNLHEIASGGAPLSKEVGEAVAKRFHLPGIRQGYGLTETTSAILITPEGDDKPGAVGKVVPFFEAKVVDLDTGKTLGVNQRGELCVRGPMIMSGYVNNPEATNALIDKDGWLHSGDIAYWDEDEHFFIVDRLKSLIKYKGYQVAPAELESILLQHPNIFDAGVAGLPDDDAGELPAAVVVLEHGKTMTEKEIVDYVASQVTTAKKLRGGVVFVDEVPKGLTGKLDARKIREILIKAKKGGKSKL
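Purified P. pyralis luciferase, 10 nM final, with Km-level 10 uM D-luciferin and 10 uM ATP in 50 mM Tris acetate pH 7.5, 10 mM Mg acetate, 0.01% Tween-20, 0.05% BSA; 6-point qHTS titration about 60 µM downward; luminescence read.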
Starred values were filed as active, the others as inactive; ? = inconclusive; · = not tested or not shown; [ ] = remark or other dose. Calls follow the shape of the dose curve; as a rule, active = well fitted curve in the direction sought with a large enough effect; inconclusive = small, poorly fitted or top-dose-only effect, or another doubt; inactive = no such curve, though single readings can be large; an effect the other way counts as inactive or inconclusive. Potency is read from the fitted curve at half-maximal effect.

SMILES | NPC1 prom act | ELG1 repair inh | SMN2 splice up | Rab9 prom act | ELG1 genotoxic | FLuc modulator
O=[N+]([O-])c1cccc(CSc2nc3ccccc3[nH]2)c1 | 17.0% | ? | -15.4%[1.84 µM] | 26.9% | 7.0% | ?
Cc1ccccc1CC(=O)Nc1ccc2c(c1)CCC2 | -0.6% | ? | · | 2.7% | 9.2% | ?
COc1ccccc1C=NNC(=O)c1ccccc1OCCOc1ccccc1 | · | ? | · | · | -5.5% | ·
O=C(COc1ccccc1)Nc1ccccc1C(=O)NC1CC1 | 0.1% | 0.0% | · | 1.0% | -6.9% | 0.4%
COc1ccc2[nH]c3c(c2c1)CCn1c-3nc2ccccc2c1=O | 0.199µM* | ? | 1.58µM* | 0.251µM* | ? | 0.477µM*
CCN1C(=O)C2(c3ccccc31)c1c(oc3ccc(C)cc3c1=O)C(=O)N2CCCOC(C)C (centres undefined) | · | · | -3.5% | · | · | -7.1%
CC(C)CCn1c(-c2nonc2N)nc2ccccc21 | -2.9% | 23.1µM* | 3.6% | -1.3% | -6.5% | -1.3%
Cc1cc(C(=O)COC(=O)COc2ccccc2C#N)c(C)n1CC1CCCO1 (centres undefined) | -3.1% | ? | · | 1.2% | 1.4% | 3.01µM*
O=C(CN1CCN(c2cccc(Cl)c2)CC1)Nc1ccc([N+](=O)[O-])cc1C(=O)Nc1ccccc1F | -0.8% | 14.6µM* | -26.4% | -0.9% | -7.5% | 1.5%
O=C(NC1=NCCS1)c1cc(-c2cccc(Br)c2)nc2ccccc12 | 1.9% | ? | -37.6% | -1.1% | -3.9% | 10.7µM*
CCOc1ccccc1/C=N/NC(=O)c1ccc(Cn2cc([N+](=O)[O-])cn2)o1 | -2.5% | 1.5% | 5.8% | -5.1% | 1.5% | 6.0%
O=C(Nc1ccc([N+](=O)[O-])cn1)c1cc(-c2cccc(Cl)c2)nc2ccccc12 | -2.5% | -19.4% | 0.9% | -2.4% | -6.9% | -18.6%
COc1ccc(/C=N/Nc2ccc([N+](=O)[O-])cc2)cc1Cn1cc([N+](=O)[O-])cn1 | -0.8% | ? | -10.9% | -8.5% | ? | -16.4%
COc1ccccc1C(=O)Nc1ccc2c(c1)nc(CCNC(C)=O)n2C | ? | ? | ? | ? | ? | 15.1µM*
Cn1c(/C=N/NC(=O)c2ccccc2)nc2ccccc21 | 11.5% | 4.4% | -17.1% | 12.1% | 2.6% | -13.9%
C=CCNc1ncnc2c1cnn2-c1cccc(C)c1 | 2.51µM* | ? | 11.2µM* | 1.41µM* | 2.91µM* | 4.78µM*
O=C(CCN1CCN(c2ccccc2)CC1)N/N=C/c1ccccc1OC(F)F | -7.4% | 11.6µM* | -9.2% | -0.4% | -3.8% | -0.6%
OB(O)O | · | · | 1.0% | · | · | ·
CCn1c(SCC(=O)c2ccccc2)nnc1-c1cccs1 | ? | ? | 7.7% | ? | ? | 9.53µM*
C=CCNc1ncnc2c1cnn2-c1ccc(Cl)cc1 | 0.891µM* | ? | 2.82µM* | 1.12µM* | 1.84µM* | 0.849µM*
CC(C)Oc1ccc(CNC(=O)CN2C(=O)CCn3nc(-c4cn(C)c5ccccc45)cc32)cc1 | · | · | · | · | · | -15.9%
O=S(=O)(c1ccccc1)c1nnn2c1nc(Nc1ccccc1)c1cc(Cl)ccc12 | · | · | -1.8% | · | · | -3.0%
CCc1ccc(S(=O)(=O)/N=C2\C=C(Nc3ccc(O)cc3)C(=O)c3ccccc32)cc1 | -41.3% | 3.26µM* | · | -48.3% | -28.0% | ?
CC/C(C)=N\Nc1nc(-c2cc3cc(OC)ccc3oc2=O)cs1 | ? | ? | · | ? | 17.2% | 16.9µM*
C/C(=N\NC(=O)c1cc2ccccc2cc1O)c1ccc(C)o1 | 27.3% | ? | · | ? | -0.3% | 9.53µM*
SMILES | NPC1 prom act | ELG1 repair inh | SMN2 splice up | Rab9 prom act | ELG1 genotoxic | FLuc modulator
O=C(N/N=C\c1ccc([N+](=O)[O-])s1)C1COc2ccccc2O1 (centres undefined) | ? | ? | · | 1.12µM* | -14.1% | 4.1%
CCc1ccc(NC(=O)C2CCCN(S(=O)(=O)c3c(C)noc3/C=C/N(C)C)C2)cc1 (centres undefined) | · | · | 1.7% | · | · | 1.8%
O=C(N/N=C/c1cc([N+](=O)[O-])cc(Br)c1O)C12CC3CCC(CC(C3)C1)C2 | -1.3% | 23.1µM* | · | -5.7% | -9.1% | -2.2%
COc1ccc(-c2cc(C(=O)Nc3c(C)nn(Cc4ccccc4)c3C)no2)cc1 | 1.7% | -11.1% | -27.0% | 0.3% | 0.0% | -0.7%
Cc1csc(NC(=O)CCNC(=O)c2ccccc2Cl)n1 | -2.9% | -12.2% | 3.2% | -0.4% | -0.2% | -3.5%
Cc1ccc(C(=O)Nc2cccc(-c3ccc(N4CCOCC4)nn3)c2)cc1[N+](=O)[O-] | ? | ? | · | 3.16µM* | ? | ?
Cn1c(=O)c2c(nc(N/N=C/c3cccs3)n2Cc2ccccc2)n(C)c1=O | -6.6% | 6.51µM* | -55.1% | -10.7% | 0.4% | -13.1%
CCC1CCCCN1C(=O)CSc1nc(-c2ccc(OC)cc2)cc(C(F)(F)F)n1 (centres undefined) | · | · | -15.7% | · | · | -4.6%
CC(=O)Nc1ccc(NC(=O)CCc2c(C)nc3c(c(C)nn3-c3ccc(C)cc3)c2C)cc1 | · | · | 5.6% | · | · | -0.3%
Cc1ccc2c(c1)cc(CN(Cc1ccco1)C(=O)COc1ccccc1)c1nnnn12 | 7.0% | 20.6µM* | -11.6% | 9.8% | -15.8% | -0.9%
O=C(NNc1ccccc1F)c1ccccc1 | 2.6% | 14.6µM* | · | 6.5% | 9.0% | -4.6%
CCN(CC)C(=O)[C@H]1C[C@H](CC(=O)NCc2ccc(OC)c(OC)c2)C(=O)N2CCc3c([nH]c4cc(-c5ccco5)ccc34)[C@]12C | · | 23.1µM* | · | · | -13.8% | ·
Nc1c(C(=O)OCC(=O)Nc2cccc([N+](=O)[O-])c2)[nH]c(=O)[nH]c1=O | · | 7.1% | · | · | -0.2% | ·
Cc1cc(C(=O)Nc2cc(C)n(Cc3ccc(Cl)cc3)n2)no1 | 4.7% | -19.5% | -18.0% | -2.0% | -3.4% | -25.0%
CCc1ccc(-n2nc(C)c3c(C(=O)Nc4ccc(Cl)cc4)cc(C)nc32)cc1 | · | · | · | · | · | -0.8%
Cn1c(/C=C/c2ccccc2)nc2ccccc21 | 0.562µM* | ? | · | ? | ? | 0.135µM*
CCc1ccc(OCCSc2nc(-c3cccc(C)c3)nc3cc(=O)[nH]n23)cc1 | · | · | · | · | · | -17.3%
Cc1ccc(Cn2ccnc2SCC(=O)Nc2ccc3c(c2)OCO3)cc1 | · | · | · | · | · | -13.7%
Cc1ccc(C)c(N2CCN(CC(=O)Nc3ccc([N+](=O)[O-])cc3C(=O)Nc3ccccc3F)CC2)c1 | -4.0% | ? | -5.9% | -2.6% | -0.2% | 2.7%
COc1cccc(NC(=O)COC(=O)c2nc3nccc(C)n3n2)c1 | -4.7% | 27.4% | -3.1% | -2.9% | 2.9% | 4.4%
O=C(C(=O)N1CCN(c2ccccc2)CC1)c1cn(CC(=O)N2CCCCCC2)c2ccccc12 | -1.3% | 0.5% | · | 0.0% | -6.2% | 4.1%
O=C(Nc1cccc(-c2ccc(N3CCOCC3)nn2)c1)c1ccc([N+](=O)[O-])cc1 | 3.55µM* | ? | · | 2.51µM* | ? | 2.39µM*
